Laboratory results: the supplement of paper PMC7156485
“And” between values parts separate entries of the source, which are not always exact repeats. Identical values can stand only once. Unmarked numbers belong to inactive results.
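Note: TDF is a line of transformed human dermal fibroblasts of mesenchymal origin.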

The compounds below were run on TDF (assay: H1.0 immunofluorescence intensity relative to DMSO (% of DMSO); higher = stronger H1.0 induction, active = 120 or more). Details: concentration: 10 µM; 24 h.
In short: (§1)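 Six fields per well were imaged at ×10 after the cells were fixed in 3.7% formaldehyde and stained with a rabbit anti-H1.0 antibody, an AlexaFluor 647 secondary and DAPI. The HCC1569 and TDF cells had been plated at 800 per well in 384-well plates (RPMI, 10% FBS) and treated in triplicate with compounds at 10 µM for 24 h at 37 °C. The values are the median of replicates of H1.0 nuclear intensity or cell number, as percent of the plate control. Smoothing for positional effects was applied to HCC1569 data.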
Compound `OCC1NC(CO)C(O)C1O` [(2R,5R)-Bis(hydroxymethyl)-(3R,4R)-dihydroxypyrrolidine] has an H1.0 immunofluorescence intensity of 91.3. For `COc1ccc(C(=O)NCc2cccnc2)cc1C(=O)NCc1cccnc1` [Picotamide], the H1.0 immunofluorescence intensity was 93.6. `CN(C)CCOC(=O)COc1ccc(Cl)cc1.Cl` [Centrophenoxine hydrochloride] was tested, and the H1.0 immunofluorescence intensity was 103. `O=c1[nH]c(=O)n(C2CC(O)C(CO)O2)cc1F` (configuration not stated) [Floxuridine] showed an H1.0 immunofluorescence intensity of 112. With `CCCCCCCCCCCCCCCC(O)C(CO)NC(C)=O` (configuration not stated) [C2 Dihydroceramide] the H1.0 immunofluorescence intensity was 99.1. For `COC(=O)C1C2CC3c4[nH]c5cc(OC)ccc5c4CCN3CC2CC(OC(=O)c2cc(OC)c(OC)c(OC)c2)C1OC` (configuration not stated) [Reserpine], the H1.0 immunofluorescence intensity was 101. Work on `CCCCCC(O)C=CC1C=CC(=O)C1CC=CCCCC(=O)O` (configuration not stated) [Prostaglandin A2] yielded an H1.0 immunofluorescence intensity of 95.6. Work on `O=c1[nH][nH]c2nnc(-c3c(-c4ccccc4)nn4ccccc34)cc12` [ERK Inhibitor II,                   Negative control] yielded an H1.0 immunofluorescence intensity of 95.5. Work on `O=[N+]([O-])c1ccc(S(=O)(=O)NCc2ccccc2)c([N+](=O)[O-])c1` [N-Benzyl-2,4-dinitrobenzenesulfonamide] yielded an H1.0 immunofluorescence intensity of 117. `Cl.Cl.O=S(=O)(c1cccc2cnccc12)N1CCCNCC1` was tested, and the H1.0 immunofluorescence intensity was 99.5. For `CCN(NO)C1=CC(=O)C(=O)C=C1` [ET-3,4-dephostatin], the H1.0 immunofluorescence intensity was 94.7. For `O=c1[nH]c(=O)n(C2CCCO2)cc1F` (configuration not stated) [Ftorafur], the H1.0 immunofluorescence intensity was 99.6. Compound `CN(C)CCCC1(c2ccc(F)cc2)OCc2cc(C#N)ccc21` (configuration not stated) [Citalopram] has an H1.0 immunofluorescence intensity of 91.3. `Cl.Cl.Cl.Ic1ccc(N2CCN(Cc3c[nH]c4ncccc34)CC2)cc1` [L-750,667 trihydrochloride] showed an H1.0 immunofluorescence intensity of 103. `CCN1CCCC1CNC(=O)c1cc(S(=O)(=O)CC)c(N)cc1OC` (configuration not stated) [Amisulpride] gave an H1.0 immunofluorescence intensity of 104.

What follows are compounds tested on HCC1569 (assay: H1.0 immunofluorescence intensity relative to DMSO (% of DMSO); higher = stronger H1.0 induction, active = 140 or more). Details: concentration: 10 µM; 24 h.
In short: as §1
With `CCCCCCCCCCCCCCCCCC(=O)O` [Octadecanoic acid] the H1.0 immunofluorescence intensity was 95.3. Work on `CN(C)c1cc2c(Nc3ccc4c(cnn4Cc4ccccc4)c3)ncnc2cn1` yielded an H1.0 immunofluorescence intensity of 118. For `O=C(O)C=CC(=O)O.c1cnc(N2CCN(Cc3ccc4c(c3)OCO4)CC2)nc1` [Piribedil maleate], the H1.0 immunofluorescence intensity was 79.7. For `CNCCCC12CCC(c3ccccc31)c1ccccc12.Cl` [Maprotiline hydrochloride], the H1.0 immunofluorescence intensity was 99.1. `CC(=O)Nc1nnc(S(N)(=O)=O)s1` [Acetazolamide] was tested, and the H1.0 immunofluorescence intensity was 83.3. Compound `O=C(O)c1cccnc1C(=O)O` [Quinolinic acid] has an H1.0 immunofluorescence intensity of 99.9. `C=CC1CN2CCC1CC2C(O)c1ccnc2ccc(OC)cc12.Cl.O.O` (configuration not stated) gave an H1.0 immunofluorescence intensity of 92.6. In the case of `CCC(C)N(C)C(=O)c1cc2ccccc2c(-c2ccccc2Cl)n1` (configuration not stated), the H1.0 immunofluorescence intensity is reported as 84. `CC(C)N(CCC(=O)c1ccc2ccccc2c1)Cc1ccccc1.Cl` [JAK3 Inhibitor IV] was tested, and the H1.0 immunofluorescence intensity was 110. With `CCC(c1ccc(O)cc1)C(CC)c1ccc(O)cc1` (configuration not stated) [Hexestrol] the H1.0 immunofluorescence intensity was 119. `CC(=O)C(C)=NO` [2,3-Butanedione monoxime] gave an H1.0 immunofluorescence intensity of 115. `NC(N)=NC(CCC(=O)O)C(=O)O` (stereo not drawn) [alpha-Guanidinoglutaric acid] showed an H1.0 immunofluorescence intensity of 86.2. `CCC1(O)CC2CN(CCc3c([nH]c4ccccc34)C(C(=O)OC)(c3cc4c(cc3OC)N(C)C3C(O)(C(=O)OC)C(OC(C)=O)C5(CC)C=CCN6CCC43C65)C2)C1` (configuration not stated) [Vinblastine] was tested, and the H1.0 immunofluorescence intensity was 164 (active). For `CCCCCC(O)c1cccc(OCc2ccc3ccccc3n2)c1` (configuration not stated), the H1.0 immunofluorescence intensity was 110 and 101. Work on `O=C(O)c1ccccc1C(=O)Nc1ccc(-c2ccccc2)cc1` [2-[([1,1'-biphenyl]-4-ylamino)carbonyl]benzoic acid] yielded an H1.0 immunofluorescence intensity of 95.6. Work on `COC(=O)Nc1nc2ccc(S(=O)c3ccccc3)cc2[nH]1` (configuration not stated) [Oxfendazole] yielded an H1.0 immunofluorescence intensity of 124. Work on `CC(NC(CCc1ccccc1)C(=O)O)C(=O)N1CCCC1C(=O)O` (configuration not stated) [Enalaprilat] yielded an H1.0 immunofluorescence intensity of 96.9.
